Screening results: PubChem BioAssay, several laboratories
Neddyl block: cullin neddylation inhibition | P61081+Q13564 | AID 651699 | inhibition, % at 25 µM | actives 0.58% (n = 360,000) | TR-FRET cullin neddylation, biochemical; in the data active = inhibition above about 36%
TLR4 MyD88 comp: inhibitors of human TLR4-MyD88 binding. actives 0.18% (n = 200,000). inhibition, % at 8.4 µM. HeLa CL3-4 TLR4/MyD88 BLA complementation, FRET ratio; in the data active = inhibition above about 25%;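 note: 0% = vehicle and 100% = reference inhibitor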
GC-A act: GC-A (human) enzyme activation | actives 0.14% (n = 370,000) | HEK293 GC-A cells, cGMP TR-FRET, EC30 ANP; 0% at EC30 ANP, 100% saturating ANP | activation, % at 10 µM | P16066; in the data active = activation above about 40%
NOD2-RIPK2 inh: inhibitors of human NOD2-RIPK2 interaction. inhibition, % at 4.98 µM. O43353. CHO BLA complementation NOD2-RIPK2, CCF4 ratio. actives 0.38% (n = 360,000); in the data active = inhibition above about 21%;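 note: 0% = vehicle only and 100% = reference blocker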
NPR2 activator: GC-B (human) receptor activation. P20594. HEK293-GC-B cells, CNP EC30, cGMP TR-FRET; 0% at EC30 CNP, 100% saturating CNP. activation, % at 10 µM. actives 0.11% (n = 370,000). AID 1920062;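 active = activation at 10 µM reaching about 35% in either raw or pattern-adjusted values, limit read from the data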
TLR9-MyD88 block: TLR9-MyD88 interaction inhibition. Q9NR96+Q99836. actives 0.21% (n = 340,000). CHO BLA complementation TLR9-MyD88, CCF4 FRET ratio. inhibition, % at 4.98 µM;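 active = inhibition above the mean over all tested compounds plus 3 SD, cut at about 21% in these data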;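 note: 0% = DMSO only wells and 100% = clavulanate BLA inhibitor control wells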
Numbers without * were called inactive; i = inactive; . = no result shown; ! = repeats disagree. The list is not random: actives were taken first. Their share in the collection is about 1.2%.

SMILES | Neddyl block | TLR4 MyD88 comp | GC-A act | NOD2-RIPK2 inh | NPR2 activator | TLR9-MyD88 block
COc1ccc(Cn2c(=O)n(Cc3ccco3)c(=N)c3c4c(sc32)COC(C)(C)C4)cc1 | -40 | 2 | 56* | 6 | 56* | 1
CN1CCN(C(=O)c2ccc3nc(-c4ccccc4)c(-c4ccccc4)nc3c2)CC1 | 55* | -10 | -55 | 8 | -17 | 5
O=C(c1cnn2c(C(F)(F)F)cc(-c3ccc4c(c3)OCO4)nc12)N1CCCC1 | 24 | 3 | 38 | -1 | 45* | -21
CCCCCNC(=O)C(c1cc2ccccc2o1)n1c(=O)c(-c2ccco2)nc2ccccc21 (configuration not stated) | 10 | . | -8 | -12 | -20 | .
COCCn1c(SCC(=O)NC(=O)NC(C)C)nc2ccccc21 | -2 | -8 | 42* | 0 | -3 | 12
O=C(NC(=S)NNC(=O)c1cnccn1)c1ccc(Cl)cc1 | 55* | . | 1 | 8 | -6 | -5
CN(C)c1ccc(/C=N\NC(=O)c2cccc(S(=O)(=O)N(C)C)c2)cc1 | . | . | 1 | . | -13 | .
O=C1CCC2(CCC(c3ccccc3)CC2)N1CCO (configuration not stated) | . | . | 1 | . | 2 | .
O=C(Nc1ccc(OC(F)F)cc1)c1ccccn1 | 1 | 5 | -2 | -5 | 1 | 4
COc1ccc(/C=C2/SC(=S)N(c3ccc(S(=O)(=O)Nc4nccs4)cc3)C2=O)cc1 | 80* | . | -12 | -10 | 7 | -2
COCCn1c(SCC(=O)Nc2ccccc2F)nc2c([nH]c3ccccc32)c1=O | 13 | . | 55* | -9 | 2 | -9
C[C@H]1[C@@H](NCC2CCCCC2)CC[C@@]23CCCN2C(=O)CCC[C@@H]13 | . | . | 0 | . | 0 | .
O=P(O)(O)c1cc(-c2ccccc2)oc1-c1ccccc1 | 46* | . | -1 | -7 | 2 | 5
CCOCCCNc1c2c(nc3cc(-c4ccc(F)cc4)nn13)CCC2 | 5 | -21 | 1 | -5 | 1 | -11
Cc1ccc(S(=O)(=O)N2CCCC2C(c2ccccc2O)c2cn(C)c3ccccc23)cc1 (configuration not stated) | . | . | -2 | . | 3 | .
O=c1c(Cl)cc(Cl)nn1-c1ccccc1 | -38 | 4 | 47* | 1 | 1 | 7
Cc1cc(Nc2ccccc2C(=O)O)n2ncnc2n1 | 40* | . | 2 | -11 | -5 | 3
CCOC(=O)Cn1cc(CN2CCS(=O)(=O)N(Cc3ccc(Cl)cc3)C(C(=O)OC)C2)nn1 (configuration not stated) | . | . | 5 | . | -1 | .
COc1ccc(CN(C(=O)/C=C/C(=O)c2ccc(OC)cc2O)C(C(=O)NC2CCCCC2)c2ccncc2)cc1 (configuration not stated) | 11 | -28 | 11 | 4 | -8 | -9
CCOC(=O)CN(c1ccccn1)S(=O)(=O)c1ccccc1 | . | -3 | 3 | -2 | -3 | 3
Cc1ccc(-n2nc3c(N4CCC(C(=O)NCc5cccc(F)c5)CC4)nnc(C)c3c2C)cc1 | 42* | . | . | 4 | . | 1
COC(=O)[C@]12C[C@H](CC(=O)N3CCCC3)C(=O)N(Cc3ccc(Cl)cc3Cl)C1=C[C@H](COCc1ccccc1)O[C@@H]2C | . | . | 1 | . | 0 | .
CCOC(=O)C1CC(=O)c2cc(OC)c(OC)cc2C1 (configuration not stated) | 42* | . | -2 | -9 | 3 | -5
COc1ccccc1CNS(=O)(=O)c1c(C)nc2scc(C)n2c1=O | 35 | . | -3 | -2 | 2 | 5
COc1ccc(OC)c(C=NNC(=O)c2ccccc2NS(=O)(=O)c2cccs2)c1 | 34* | . | 2 | 2 | 3 | -2
SMILES | Neddyl block | TLR4 MyD88 comp | GC-A act | NOD2-RIPK2 inh | NPR2 activator | TLR9-MyD88 block
COc1ccc(N2C(=O)C(CC(=O)Nc3ccc(Cl)cc3)N(NC(=O)c3cccc(F)c3)C2=S)cc1 (configuration not stated) | -4 | . | -6 | 8 | 6 | -4
CC1NC(=O)c2cc3ccccc3cc2-n2c1nc1ccccc1c2=O (configuration not stated) | -24 | . | 5 | 8 | 4 | 6
NC(=O)c1ncn([C@@H]2O[C@H](C(=O)N[C@H](Cc3c[nH]c4ccccc34)C(=O)O)[C@@H](O)[C@H]2O)n1 | . | . | 0 | . | 6 | .
COc1ccc(C(=O)OCCN(C)C2CN(Cc3cn(Cc4cccc(F)c4)nn3)S(=O)(=O)C2)cc1OC (configuration not stated) | . | . | 2 | . | -1 | .
CCc1nc2ccc(C(=O)NCc3ccc4c(c3)OCO4)cn2c1N(CCC(C)C)CCN(C)C | 16 | . | -1 | -4 | 2 | .
Cc1ccc(N2C(=O)c3cccc4c(C(=O)O)ccc(c34)C2=O)cc1 | . | -14 | -2 | . | -1 | .
Cc1ccc2[nH]c3c(NCCN4CCOCC4)ncnc3c2c1 | 28 | -6 | 5 | -7 | 1 | -10
CC(Sc1ccc2ccccc2n1)C(=O)O (configuration not stated) | i | -3 | 48*! | -4 | 29 | -7
Oc1ccc(Nc2ncnc3c2oc2ccccc23)cc1 | 14 | . | -4 | -16 | -1 | 0
CC(C)(C)c1ccc(-c2nnc(SCC(=O)c3ccc4ccccc4c3)n2-c2ccc(Cl)cc2)cc1 | . | . | 1 | . | 2 | .
Cc1cc(NC(=O)CSc2nc3c([nH]c4ccccc43)c(=O)n2-c2cccc(C(F)(F)F)c2)no1 | -5 | 0 | . | 6 | . | 5
COc1ccccc1-c1cc(C(F)(F)F)nc(S(=O)(=O)CCCC(=O)Nc2cccnc2Cl)n1 | 25 | 14 | 73* | 9 | 5 | 13
Nc1c(C(O)(C(F)(F)F)C(F)(F)F)cc(C(O)(C(F)(F)F)C(F)(F)F)c2ccccc12 | 40* | -3 | . | -6 | . | 3
CC(=O)Nc1cc(-c2cccc(N)c2)cn2c(-c3ccc(C(C)=O)cc3)cnc12 | 5 | . | 6 | -6 | 35* | .
N#Cc1cccc(-c2nnc(SCc3ccccc3C#N)o2)c1 | 5 | 1 | 35 | 9 | 38* | 1
Cc1cc(/C=C2\C(=N)N3N=C(c4ccco4)SC3=NC2=O)c(C)n1Cc1ccccc1 | 40* | . | -8 | 0 | 1 | 6
COc1ccc(NC(=O)c2nc(S(=O)(=O)Cc3cccc(C)c3)ncc2Cl)c(OC)c1 | 7 | . | 11 | 9 | 13 | 4
COc1ccc(COc2cc(-c3cccc(OC)c3)nc3ccc(NC(=O)c4ccccc4)cc23)cc1 | 36 | 1 | 40* | -3 | 44* | 7
N#Cc1nc(NCC(F)F)nc(Nc2cc(F)cc(F)c2)n1 | 7 | . | 44* | -2 | 39* | -5
CCOC(=O)c1c(-c2ccc(C)o2)csc1NC(=S)NC(=O)c1ccccc1Br | -32 | -16 | 18 | -4 | 37* | -4
COc1ccc(S(=O)(=O)N2CCCCC2c2cc(C(=O)Nc3ccc4c(c3)OCO4)no2)cc1 (configuration not stated) | -5 | . | 7 | -4 | 3 | .
